Data reported in PubChem BioAssay AID504892 (The Scripps Research Institute Molecular Screening Center, 2011).
Active and inactive are the calls of the source. How the calls were made is not given here.

Target: sn-1-specific diacylglycerol lipase ABHD11 (Homo sapiens) (UniProt Q8NFV4)
Assay: ABHD11 inhibitors, late-stage follow-up, gel-based ABPP, fluorescence, human isoform (AID 504892)
Conditions: human ABHD11 proteome; at 20 µM (top of the series) unless noted

Chain of sn-1-specific diacylglycerol lipase ABHD11 (Homo sapiens) (Q8NFV4 whole entry, looked up, canonical isoform): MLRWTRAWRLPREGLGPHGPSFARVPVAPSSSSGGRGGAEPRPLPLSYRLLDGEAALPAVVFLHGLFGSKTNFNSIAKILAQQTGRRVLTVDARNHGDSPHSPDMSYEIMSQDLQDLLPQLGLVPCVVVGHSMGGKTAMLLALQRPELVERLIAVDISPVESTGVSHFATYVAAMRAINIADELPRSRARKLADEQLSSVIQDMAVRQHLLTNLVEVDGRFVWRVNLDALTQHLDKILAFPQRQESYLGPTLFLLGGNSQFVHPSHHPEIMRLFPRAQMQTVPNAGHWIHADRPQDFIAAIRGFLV

| Compound | inhibition |
| --- | --- |
| CCC1CCCCN1C(=O)n1ncc(C(O)(c2ccccc2)c2ccccc2)n1 (configuration not stated) | 100% [at 0.15 µM] (active) |
| CCC1CCCCN1C(=O)Oc1ccc([N+](=O)[O-])cc1 (configuration not stated) | 0% (inactive) |
